Measurements taken from PubChem BioAssay.
Calls of active or inactive are those of the source. Unless noted, no rule for the calls is given here.

Experiments:
[1] = anti-His antibody binders, primary screen, artefact control for SMM control protein annotation, biochemical, small-molecule microarray, 635 nm fluorescence (AID 1128); settings: anti-His Alexa647 antibody binding, higher = more signal;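 also: score merges feature fluorescence with signal-to-noise for each printed compound spot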
[2] = test system: Human papillomavirus type 1a E7 protein (residues 1-88); assay: HPV1a E7 small-molecule binders, primary screen, biochemical, small-molecule microarray, residues 1-88, 635 nm (AID 1129); settings: small-molecule microarray binding, fluorescence 635 nm; higher = more signal
[3] = target: Focal adhesion kinase 1 (Homo sapiens) (UniProt Q05397); assay: small-molecule microarray binders of FAK, primary screen, biochemical, 635/667 nm fluorescence, BSA, DTT (AID 1130); settings: PTK2 binding, 635 nm fluorescence, higher = more signal;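 also: composite of spot emission at 667 nm and signal to noise over triplicate slides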
Chain of Focal adhesion kinase 1 (Homo sapiens) (Q05397 whole entry, looked up): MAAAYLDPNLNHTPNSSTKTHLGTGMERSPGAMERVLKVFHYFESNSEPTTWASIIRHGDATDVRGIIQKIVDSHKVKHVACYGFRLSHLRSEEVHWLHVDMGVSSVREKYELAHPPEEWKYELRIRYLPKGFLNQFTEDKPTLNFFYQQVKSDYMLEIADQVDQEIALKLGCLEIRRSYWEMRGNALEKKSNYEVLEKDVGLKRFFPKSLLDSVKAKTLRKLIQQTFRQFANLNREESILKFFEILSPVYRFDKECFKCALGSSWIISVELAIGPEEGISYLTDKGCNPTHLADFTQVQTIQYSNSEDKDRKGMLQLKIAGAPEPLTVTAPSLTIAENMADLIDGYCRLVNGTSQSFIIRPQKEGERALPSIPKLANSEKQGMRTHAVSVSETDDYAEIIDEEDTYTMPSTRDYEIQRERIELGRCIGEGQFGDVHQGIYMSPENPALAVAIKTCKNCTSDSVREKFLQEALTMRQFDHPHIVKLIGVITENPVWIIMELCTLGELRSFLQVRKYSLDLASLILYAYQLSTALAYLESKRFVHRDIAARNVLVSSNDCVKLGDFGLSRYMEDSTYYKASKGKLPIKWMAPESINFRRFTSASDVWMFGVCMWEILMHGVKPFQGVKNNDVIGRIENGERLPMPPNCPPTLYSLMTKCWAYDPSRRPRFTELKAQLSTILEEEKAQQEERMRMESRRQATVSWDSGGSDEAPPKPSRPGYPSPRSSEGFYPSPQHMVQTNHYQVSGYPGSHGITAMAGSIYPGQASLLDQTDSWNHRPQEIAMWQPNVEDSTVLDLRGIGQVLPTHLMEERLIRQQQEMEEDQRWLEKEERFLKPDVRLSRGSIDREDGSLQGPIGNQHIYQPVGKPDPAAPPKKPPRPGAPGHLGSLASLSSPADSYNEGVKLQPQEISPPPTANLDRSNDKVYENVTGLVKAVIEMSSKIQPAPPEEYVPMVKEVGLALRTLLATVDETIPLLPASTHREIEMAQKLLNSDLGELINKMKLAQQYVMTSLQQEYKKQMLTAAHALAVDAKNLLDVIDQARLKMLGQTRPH

[4] = test system: Fibrinogen (Alexa647-labelled); assay: fibrinogen binders on compound microarrays, profiling panel, artefact control for SMM control-protein annotation, biochemical, small-molecule microarray, 635/667 nm fluorescence (AID 1131); settings: fibrinogen-A647 binding fluorescence, higher = more signal;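 also: z-score merges 667 nm fluorescence with per-spot signal-to-noise over triplicate slides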
[5] = target: Follistatin (Homo sapiens) (UniProt P19883); assay: follistatin binders on small-molecule microarrays, primary screen, biochemical, small-molecule microarray, 635/667 nm fluorescence (AID 1132); settings: FST binding, 635 nm fluorescence, higher = more signal
Chain of Follistatin (Homo sapiens) (P19883 whole entry, looked up): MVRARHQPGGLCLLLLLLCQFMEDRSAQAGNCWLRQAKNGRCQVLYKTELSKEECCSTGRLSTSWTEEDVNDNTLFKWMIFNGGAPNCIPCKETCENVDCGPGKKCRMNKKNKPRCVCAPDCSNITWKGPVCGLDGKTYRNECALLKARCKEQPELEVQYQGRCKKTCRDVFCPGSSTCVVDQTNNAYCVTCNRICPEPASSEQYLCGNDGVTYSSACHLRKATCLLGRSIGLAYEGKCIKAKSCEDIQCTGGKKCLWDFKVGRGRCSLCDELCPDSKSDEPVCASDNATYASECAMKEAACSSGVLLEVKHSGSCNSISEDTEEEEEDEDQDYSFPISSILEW

[6] = target: Fibroblast growth factor 2 (Homo sapiens) (UniProt P09038); assay: FGF2 binders on small-molecule microarrays, primary screen, biochemical, small-molecule microarray, 635/667 nm fluorescence (AID 1133); settings: small-molecule microarray binding, FGF2, fluorescence 635/667; higher = more signal
Chain of Fibroblast growth factor 2 (Homo sapiens) (P09038 whole entry, looked up): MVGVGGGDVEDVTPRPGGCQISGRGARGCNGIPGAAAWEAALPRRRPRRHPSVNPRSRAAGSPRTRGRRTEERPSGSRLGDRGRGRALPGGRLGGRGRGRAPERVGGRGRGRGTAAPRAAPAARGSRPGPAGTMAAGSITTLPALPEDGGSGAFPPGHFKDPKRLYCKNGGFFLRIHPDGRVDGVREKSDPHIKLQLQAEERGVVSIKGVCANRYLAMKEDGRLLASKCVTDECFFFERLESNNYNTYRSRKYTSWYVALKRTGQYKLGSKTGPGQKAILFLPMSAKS

[7] = mitochondrial membrane potential change in A549 cells, profiling panel, cell-based, JC-1 fluorescence, basal, 24 h, 100 nL (AID 1138); settings: higher = more signal;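 also: A549 lung adenocarcinoma cells under basal conditions with no added stimulus; test concentration not given here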
Lefty1 = Lefty1 binders on small-molecule microarrays, primary screen, biochemical, small-molecule microarray, 635/667 nm fluorescence (AID 1139); settings: small-molecule microarray binding, fluorescence 635/667; higher = more signal
[8] = test system: wheat germ agglutinin (Triticum aestivum), Alexa647-labelled; assay: wheat germ agglutinin binders on compound microarrays, profiling panel, artefact control for SMM control-protein annotation, biochemical, small-molecule microarray, 635/667 nm fluorescence (AID 1140); settings: WGA-A647 binding, 635 nm fluorescence, higher = more signal;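 also: score merges 667 nm feature emission with signal to noise over triplicate slides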
[9] = target: Luciferin 4-monooxygenase (Photinus pyralis) (UniProt P08659); assay: firefly luciferase enzyme inhibitors, primary screen, biochemical, luminescence, purified enzyme, 2006 set (AID 1141); settings: SteadyGlo luminescence, 30 min, higher = more signal, called active from +8 up or from −8 down;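 also: cell-free assay with purified firefly luciferase at 100 ng per well in PBS; test concentration not given here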
Chain of Luciferin 4-monooxygenase (Photinus pyralis) (P08659 whole entry, looked up): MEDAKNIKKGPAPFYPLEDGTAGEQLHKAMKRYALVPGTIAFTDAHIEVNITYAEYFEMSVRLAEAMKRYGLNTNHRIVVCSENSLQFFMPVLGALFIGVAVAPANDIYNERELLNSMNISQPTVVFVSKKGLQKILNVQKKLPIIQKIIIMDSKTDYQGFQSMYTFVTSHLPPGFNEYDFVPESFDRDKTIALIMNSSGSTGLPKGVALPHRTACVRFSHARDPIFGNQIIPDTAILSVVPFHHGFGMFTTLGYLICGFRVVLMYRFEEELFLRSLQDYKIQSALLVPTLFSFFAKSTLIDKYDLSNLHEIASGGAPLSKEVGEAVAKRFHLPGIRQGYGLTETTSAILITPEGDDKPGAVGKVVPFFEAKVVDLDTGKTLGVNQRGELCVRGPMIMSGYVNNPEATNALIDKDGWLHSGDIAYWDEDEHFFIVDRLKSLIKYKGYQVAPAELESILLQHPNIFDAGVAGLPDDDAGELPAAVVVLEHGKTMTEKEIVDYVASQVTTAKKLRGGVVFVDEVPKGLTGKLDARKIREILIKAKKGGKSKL

[10] = test system: Wnt5a (protein binding on small-molecule microarray); assay: Wnt5a binders on small-molecule microarray, primary screen, biophysical, 635/667 nm fluorescence (AID 1142); settings: 635 nm fluorescence, higher = more signal;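 also: fluorescence read at 667 nm with signal to noise per printed feature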
[11] = cell viability in Huh7 cells, primary screen, cytotoxicity control for HCV replication inhibitor project, CellTiter-Glo luminescence, basal, 48 h (AID 1143); settings: Huh7 HCV replicon, higher = more signal, called active from +8 up or from −8 down;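 also: Huh7 hepatoma cells carrying a hepatitis C replication reporter with no stimulus; test concentration not given here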
[12] = P. aeruginosa biofilm formation inhibitors, primary screen, PAO1 strain, BacTiter-Glo luminescence, LB-PBS (AID 1144); settings: 12 h, higher = more signal
[13] = CREB reporter modulators without forskolin, primary screen, cell-based, PC12, CRE-LacZ reporter, unstimulated (AID 1145); settings: no forskolin, luminescence, 4.5 h, higher = more signal, called active from +8 up or from −8 down
[14] = CREB reporter modulators under forskolin, primary screen, cell-based, PC12, CRE-LacZ reporter, forskolin-stimulated (AID 1146); settings: luminescence, 4.5 h, higher = more signal, called active from +8 up or from −8 down;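 also: PC12 cells with 6xCRE LacZ reporter stimulated by forskolin 10 µM; beta-galactosidase reporter signal reflecting CREB driven transcription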
[15] = target: Streptavidin (Streptomyces avidinii) (UniProt P22629); assay: streptavidin binders on small-molecule microarray, primary screen, artefact control for SMM compound annotation, biophysical, 635/667 nm fluorescence (AID 1147); settings: streptavidin binding, higher = more signal;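 also: signal reflects streptavidin binding to arrayed compounds as a control protein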
Chain of Streptavidin (Streptomyces avidinii) (P22629 whole entry, looked up): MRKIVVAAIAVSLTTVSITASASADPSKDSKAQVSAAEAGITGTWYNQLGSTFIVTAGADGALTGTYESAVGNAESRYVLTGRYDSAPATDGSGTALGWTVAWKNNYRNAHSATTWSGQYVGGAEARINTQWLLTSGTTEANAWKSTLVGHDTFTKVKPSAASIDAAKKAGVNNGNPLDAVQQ

[16] = small-molecule binders of probe aInhba, primary screen, biochemical, small-molecule microarray, 635/667 nm fluorescence (AID 1148); settings: higher = more signal;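 also: score merges 667nm spot fluorescence with signal-to-noise for antibody binding to printed compounds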
Torsin-1A (Homo sapiens) [17] = target: Torsin-1A (Homo sapiens) (UniProt O14656); assay: torsin A binders from cell lysate, primary screen, small-molecule microarray, wild-type, 635/667 nm (AID 1149); settings: COS7 hTOR1A-WT lysate, 635 nm fluorescence, higher = more signal
Chain of Torsin-1A (Homo sapiens) (O14656 whole entry, looked up): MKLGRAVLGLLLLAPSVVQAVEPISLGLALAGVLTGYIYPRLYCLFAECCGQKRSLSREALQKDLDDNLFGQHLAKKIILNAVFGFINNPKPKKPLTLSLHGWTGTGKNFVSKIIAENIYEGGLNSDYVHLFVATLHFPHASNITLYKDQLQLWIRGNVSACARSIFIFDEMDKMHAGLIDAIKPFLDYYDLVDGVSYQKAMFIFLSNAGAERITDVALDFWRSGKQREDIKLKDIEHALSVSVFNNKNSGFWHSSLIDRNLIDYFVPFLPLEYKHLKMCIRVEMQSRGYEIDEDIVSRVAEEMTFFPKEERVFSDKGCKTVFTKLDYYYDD

Torsin-1A (Homo sapiens) [18] = target: Torsin-1A (Homo sapiens) (UniProt O14656); assay: small-molecule binders of mutant TOR1A in lysate, primary screen, cell lysate, small-molecule microarray, COS7 lysate, 635/667 nm fluorescence (AID 1150); settings: COS7 hTOR1A mutant lysate, 635 nm fluorescence, higher = more signal;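 also: score pools 667 nm emission and signal to noise measuring lysate protein binding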
[19] = test system: Sonic hedgehog protein (Shh); assay: small-molecule binders of Shh protein, primary screen, biochemical, small-molecule microarray, 635/667 nm fluorescence (AID 1151); settings: small-molecule microarray binding, 635 nm fluorescence; higher = more signal;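 also: Shh protein binding to compounds spotted on small-molecule microarray slides; score combines spot fluorescence intensity with signal-to-noise across triplicate slides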

Compound | composite z-score [1] | composite z-score [2] | composite z-score [3] | composite z-score [4] | composite z-score [5] | composite z-score [6] | z-score [7] | composite z-score (Lefty1) | composite z-score [8] | z-score [9] | composite z-score [10] | z-score [11] | z-score [12] | z-score [13] | z-score [14] | composite z-score [15] | composite z-score [16] | composite z-score (Torsin-1A (Homo sapiens) [17]) | composite z-score (Torsin-1A (Homo sapiens) [18]) | composite z-score [19]
COC(=O)[C@@]1(Cc2ccccc2N=[N+]=[N-])N=C(c2ccc(OCCCO)cc2)O[C@H]1c1ccccc1 | 2.23 | 1.13 | 0.771 | 0.422 | 0.465 | 0.19 | -1.26 | 0.138 | 0.0657 | -2.7 (inactive) | 0.748 | -5.42 (inactive) | 0.313 (inactive) | 1.29 (inactive) | -0.688 (inactive) | 0.248 | -0.0403 | -0.89 | 0.305 | 0.175
CCCN1C(=O)[C@@H]2Cc3c([nH]c4ccccc34)[C@@H](c3cccc(O)c3)N2C1=O | -0.147 | 0.483 | 0.131 | 0.321 | 0.374 | 0.428 | 0.233 | 0.287 | -0.0455 | 0.718 (inactive) | -0.0436 | 0.792 (inactive) | -0.23 (inactive) | -0.374 (inactive) | -0.0707 (inactive) | -0.294 | -0.024 | 0.288 | 0.193 | 0.216
CC(C)C(CO)N1C(=O)[C@@H]2[C@H]3C(=O)OCC=C[C@H]3OC23C=CCN(CCN2CCOCC2)C(=O)[C@@H]13 (stereo not given in full) | 0.108 | -0.438 | -0.403 | 0.0835 | 0.418 | -0.328 | -0.0537 | 0.817 | -0.467 | -0.233 (inactive) | -0.406 | 0.29 (inactive) | 2.66 (inactive) | 1.01 (inactive) | 1.25 (inactive) | -0.38 | -0.128 | -0.412 | 0.743 | 1.73
C=CC[C@]1(C(=O)N2CCOCC2)N=C(c2ccc(OCCCO)cc2)O[C@H]1c1ccccc1CN=[N+]=[N-] | 1.82 | 1.21 | 0.88 | 0.97 | 1.28 | 0.95 | 1.64 | 1.05 | 0.845 | -1.46 (inactive) | 0.662 | -3.25 (inactive) | 0.112 (inactive) | 3.51 (inactive) | -0.745 (inactive) | 1.06 | 0.455 | 0.689 | 1.1 | 0.871
O=C1c2ccccc2[C@](Cc2ccccc2I)(C(=O)NC2CC2)[C@H](c2ccc(CO)cc2)N1Cc1ccccc1Cl | 1.07 | 1.17 | 0.344 | 0.0468 | 1.23 | 1.6 | 0.756 | 0.0036 | 0.86 | -0.0487 (inactive) | 0.805 | -0.77 (inactive) | 0.167 (inactive) | 0.468 (inactive) | -0.159 (inactive) | 0.191 | 0.168 | 0.501 | 1.04 | 1
[N-]=[N+]=NCc1ccccc1[C@H]1OC(c2ccc(OCCCO)cc2)=N[C@@]1(Cc1ccccc1N=[N+]=[N-])C(=O)NCCN1CCOCC1 | 2.01 | 1.27 | 0.387 | 0.981 | 1.27 | 0.939 | 1.57 | 0.631 | 1.2 | -2.69 (inactive) | 0.853 | -2.28 (inactive) | 0.28 (inactive) | 0.162 (inactive) | -0.542 (inactive) | 1.37 | 0.0657 | -0.161 | 1.04 | 0.271
CC(C)CNC(=O)[C@@]1(c2ccc([N+](=O)[O-])cc2)CC(=O)N(C(C)C)[C@@H]1c1ccc(CO)cc1 | 0.217 | -0.467 | -0.362 | -1.2 | 0.272 | -1.25 | -0.0836 | -0.455 | 0.486 | 1.18 (inactive) | -0.618 | -4.3 (inactive) | -1.28 (inactive) | -1.06 (inactive) | 0.107 (inactive) | -1.19 | -0.233 | -0.486 | -1.29 | 0.225
COCCOC(=O)N1C(=O)[C@@]2(c3cc(C#CCCO)ccc31)[C@H](c1ccc(OCCO)cc1)N1[C@H](c3ccccc3)[C@H](c3ccccc3)OC(=O)[C@H]1[C@@H]2C(=O)N1CCc2cc(OC)c(OC)cc2C1 | 1.2 | 1.19 | 0.81 | 0.249 | 1.22 | 1.11 | -0.633 | 1.08 | 0.0877 | -0.856 (inactive) | 0.359 | -0.415 (inactive) | -0.66 (inactive) | -0.231 (inactive) | -0.196 (inactive) | 0.402 | 0.153 | 0.637 | 0.748 | 1.37
C=CCN1C(=O)[C@@]2(O[C@@H](CCn3cc([C@H](O)c4ccccc4)nn3)[C@H]([Si](C)(C)c3ccc(OC)cc3)[C@H]2C)c2cc(NC(=O)c3ccc(OC)cc3)ccc21 | 0.623 | 0.931 | 0.386 | 0.0475 | 0.987 | 0.518 | 0.763 | 0.628 | -0.191 | 0.427 (inactive) | 0.192 | -3.14 (inactive) | -0.527 (inactive) | 3.97 (inactive) | 0.35 (inactive) | 0.429 | -0.128 | -0.0041 | -0.0819 | 1.32
COc1cc(C(O)C2C=CC3C(=O)N(C)C(=O)C3N2NC(=O)OC(C)(C)C)cc(OC)c1OC (stereo not given) | 1.28 | 1.21 | 0.474 | 1.03 | 0.0314 | -0.0371 | -0.54 | -0.338 | 0.807 | 0.225 (inactive) | 0.653 | 0.778 (inactive) | 0.66 (inactive) | -0.326 (inactive) | 1.25 (inactive) | 0.671 | 0.798 | -0.146 | 0.727 | -0.32
